These results are taken from PubChem BioAssay (NCI).

About 83,000 compounds went through this panel and 20% of them were active in at least one assay; those are over-represented in the sample as a whole.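 For each line, cells grew in 96-well plates with the test compound present at a single concentration for 48 hours.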 Values without a mark were called inactive. Active and inactive are the calls of the source.

For the assay, the system named is SK-OV-3 ovarian. Description: NCI-60 one-dose screen, 48 h (100 = growth as untreated, 0 = no growth, -100 = all killed). The conditions noted are these: 10 µM unless noted. Here is the method: Growth inhibition of the SK-OV-3 human tumor cell line is measured as a screen for anti-cancer activity. Cells are grown in 96 well plates and exposed to the test compound for 48 hours. Compounds are tested at a single concentration, which is 10^-5 M for most compounds. The reported endpoint is percent growth (GI% or GIPRCNT), where numbers from 0 - 100% represent growth inhibition, and numbers from -100% - 0 represent cell death. For example, a value of 40 represents 60% growth inhibition. A value of 0 means no net growth occurred over the course of the experiment. A value of -40 indicates 40% of cells at the beginning of the experiment died by the end of the experiment. A value of -100 means all cells are dead at the end of the experiment.
NCI-60 Human Tumor Cell Lines Screen was performed using the standard one-dose NCI protocol, which is described in more detail at https://dtp.cancer.gov/discovery_development/nci-60/default.htm.
Compounds with GIPRCNT values below 10 were considered active. Activity score was based on GIPRCNT using the following formula: […]
Score is 0 for GIPRCNT values of 100 or above, 50 for GIPRCNT values of 0, and 100 for GIPRCNT values of -100.
Consider `C[C@@H](Nc1cc(F)cc(F)c1)c1cc(C(=O)N(C)C)cc2c(=O)cc(N3CCOCC3)oc12`, for which the growth is 3.43% (active). In the case of `CCCCN1C(=O)c2cccc3c(-c4ccc5c(c4)ncn5C4CCCCC4)ccc(c23)C1=O`, the growth is 92.3%. For `Cc1[nH]n(C(N)=S)c(=O)c1N=Nc1ccc(S(=O)(=O)Nc2ccncn2)cc1`, the growth was 100%. For the molecule `COC(=O)CNC(=O)[C@@H](OC)[C@@H]1Cc2cc3cc(OC4CC(OC5CC(O)C(O)C(C)O5)C(O)C(C)O4)c(C)c(O)c3c(O)c2C(=O)[C@H]1OC1CC(OC2CC(OC3CC(C)(O)C(O)C(C)O3)C(O)C(C)O2)C(O)C(C)O1` (stereo not given in full), the growth is 24.3%. Under `COc1cc(OC)c(/C=C/S(=O)(=O)Cc2ccc(OC)c(NCC(=O)O)c2)c(OC)c1` stands 15.8%; under `N#Cc1cc2[nH]c3ccc(OC(F)(F)F)cc3c2oc1=O`, 62.5%; under `Nc1ccc(S(=O)(=O)O)c2cc(S(=O)(=O)O)cc(O)c12`, 101%. Consider `COC(=O)CCCNc1c(-c2c(O)c(O)cc3c(O)c(-c4c(C)cc5c(-c6nc7ccccn7c6NCCCC(=O)OC)c(O)c(O)cc5c4O)c(C)cc23)nc2ccccn12`, for which the growth was 50.5%. For `CCCCCCCC(=O)SCC/C=C/[C@@H]1CC(=O)NCc2cccc(n2)C2=N[C@@](C)(CS2)C(=O)N[C@@H](C(C)C)C(=O)O1` the value was -31.4% (active); for `CCCCCCC1(/C=N/NC(N)=O)NC(=O)NC1=O` (stereo not given), 83.2%.

As to `CNC(=O)c1nn(C)c2c1C(C)(C)Cc1cnc(Nc3ccc(N4CCN(C)CC4)cc3)nc1-2`, the growth was -16.9% (active). Turning to `CCOc1cc2ncc(C#N)c(Nc3ccc(OCc4ccccn4)c(Cl)c3)c2cc1NC(=O)/C=C/CN(C)C`, the growth is -10.6% (active). With `Nc1c(C(=O)c2ccccc2)sc2nc(-c3cccs3)ccc12`, the growth was 35.4%. Take `NC1=Nc2ccccc2N(O)N1`: the growth was 90.9%. With `CC(C)(C)C(=O)OCOP(=O)(OCOC(=O)C(C)(C)C)C1CCCN(OC(=O)c2ccccc2)C1=O` (stereo not given), the growth is 20.6%. Turning to `CC(C)NC[C@@H](C(=O)N1CCN(c2ncnc3c2[C@H](C)C[C@H]3O)CC1)c1ccc(Cl)cc1`, the growth was -9.72% (active). For `CCn1c(-c2nonc2N)nc2c(C#CC(C)(C)O)ncc(OC[C@H]3CCCNC3)c21` the value was 15%; for `COc1ccc(/C(C)=C(\c2ccc(Cl)cc2)c2ccc(OCCN3CCCCCC3)cc2)cc1`, 55.7%. Turning to `CC1(O)CC(c2nc(-c3ccc4ccc(-c5ccccc5)nc4c3)c3c(N)nccn23)C1` (stereo not given), the growth was 13.5%. In the case of `CS(=O)(=O)N1CCc2c(-c3cnc(N)nc3)nc(N3CCOCC3)nc21`, the growth was -40.6% (active). For `O=C(NO)c1ccc(Cn2c(=O)n(CCc3ccccc3)c(=O)c3ccccc32)cc1`, the growth was 26.3%. Regarding `COC(=O)[C@@H](NC(=O)[C@@H](OC)[C@@H]1Cc2cc3cc(OC4CC(OC5CC(O)C(O)C(C)O5)C(O)C(C)O4)c(C)c(O)c3c(O)c2C(=O)[C@H]1OC1CC(OC2CC(OC3CC(C)(O)C(O)C(C)O3)C(O)C(C)O2)C(O)C(C)O1)C(C)C` (stereo not given in full), the growth was 20.4%. For `N#CC[C@H](C1CCCC1)n1cc(-c2ncnc3[nH]ccc23)cn1`, the growth is 38.4%. As for `Clc1ccc(Nc2nccc(Nc3ccc4[nH]ncc4c3)n2)cc1`, the growth is 88.4%. As for `C=CC(=O)Nc1cc2c(Nc3ccc(F)c(Cl)c3)ncnc2cc1OCCCN1CCOCC1`, the growth was -16.3% (active). For `Clc1ccc2c(NCCCNCc3ccc4c(c3)OCO4)ccnc2c1`, the growth was 71.2%. As for `N#Cc1c(NC(=O)c2cccs2)[n+]([O-])c2ccc(F)cc2[n+]1[O-]`, the growth was 82.6%.

For the molecule `CCCCCCCCCCCC[n+]1ccccc1`, the growth is -1.15% (active). Under `COc1cc(NCCN(CC(C)C)CC(C)C)c2ncc(C)cc2c1` stands 88.8%; under `CCc1ccc(C2=C(O)C(=O)C(c3ccc(CC)cc3)=C(O)C2=O)cc1`, -9.04% (active).

Consider `Cc1ccc(Nc2nccc(N(C)c3ccc4c(C)n(C)nc4c3)n2)cc1S(N)(=O)=O`, for which the growth was -1.9% (active). Take `CNC(=O)c1cc(Oc2ccc(NC(=O)Nc3cc(C(C)(C)C)nn3-c3ccc4ncccc4c3)c(F)c2)ccn1`: the growth is -13.3% (active).

In the case of `Nc1c(Cl)cccc1[N+](=O)[O-]`, the growth was 108%. For the molecule `Cc1ccc(-n2nc(C(C)(C)C)cc2NC(=O)NCc2cc(F)ccc2Oc2ccc3c(cnn3CCO)c2)cc1`, the growth is 18.2%. For `CC(C)OP(=O)(CCC(=O)c1c[nH]c2ccccc12)OC(C)C` the value was 89%; for `CCN(CC)CCN1C(=O)c2cccc3c(-c4ccc5c(c4)ncn5C4CCCCC4)ccc(c23)C1=O`, 21.2%. `Cc1ccc(-c2cc3c(SCC(=O)Nc4cc(C(F)(F)F)ccc4Cl)nccn3n2)cc1`: the growth is 84.3%. Under `COc1cc2c3c(c1)nc(C)n3CCC2` stands 90.8%; under `C=CC(=O)Nc1cccc(Nc2nc(Nc3ccc(N4CCN(C(C)=O)CC4)cc3OC)ncc2C(F)(F)F)c1`, -18% (active); under `Nc1cc(C(F)(F)F)c(-c2cc(N3CCOCC3)nc(N3CCOCC3)n2)cn1`, -54.8% (active).
